In PubChem BioAssay AID449728 (The Scripps Research Institute Molecular Screening Center, 2010):
Hit rate of the full screen: of about 330,000 compounds, about 900 (0.27%) were called active.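 Rule for the calls: active = inhibition above the campaign's mean inhibition across all tested compounds plus 3 SD (cut at about 9.9% in these data); inactive = the rest.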 This excerpt belongs to a sample that is enriched for actives.

Assay: E. coli V3065 growth inhibition, primary screen, counter-screen for AddAB inhibitor project, absorbance, OD600 (AID 449728);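 note: uninfected addAB+ strain grown without phage in ampicillin broth; 0% = DMSO wells and 100% = ciprofloxacin 0.95 µg/ml wells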
Details: 18 h, at 11.9 µM, hits give high values

Compound | inhibition
C=CCn1c(SCC(N)=O)nnc1-c1cc2c(s1)CCC(CC)C2 (centres undefined) | 1.3% (inactive)
Cc1cccc(NC(=O)Cn2cc(C(=O)c3ccco3)c3ccccc32)c1 | 16.6% (active)
COC(=O)C1=C(C)NC2=C(C(=O)c3ccccc32)C1c1ccc(-c2ccc(C(=O)O)cc2)o1 (centres undefined) | 1.44% (inactive)
CNC(=O)CN1C(=O)NC(c2ccccc2)(c2ccccc2)C1=O | 1.95% (inactive)
O=C(NCC1CCCO1)C(C(=O)c1ccccc1)n1cc(Cl)ccc1=O (centres undefined) | 96.6% (active)
C=CCNC(=O)c1csc(-c2ccccc2)n1 | -0.67% (inactive)
COc1ccc(C(=O)c2c3ccc([N+](=O)[O-])cc3[n+]([O-])n2CCCN)cc1 | 9.95% (active)
Cc1ccc(/C=C/C(=O)Nc2ccc([N+](=O)[O-])c(NC(=O)/C=C/c3ccc(C)o3)c2)o1 | -5.13% (inactive)
CC(C)C(C(=O)NCc1ccco1)N(CC1CCCO1)C(=O)CNS(=O)(=O)c1ccc(F)cc1 (centres undefined) | 0.85% (inactive)
Cc1onc(NC(=O)c2ccc([N+](=O)[O-])o2)c1Br | 6.74% (inactive)
O=C1c2ccccc2NC(c2ccc(-c3cccc(Cl)c3)o2)N1O (centres undefined) | 19.2% (active)
O=C(NCC#CCSc1nnc(-c2cccc3ccccc23)o1)c1cccs1 | 10.2% (active)
Cc1ccc(OC(=O)c2ccccc2C(=O)OCC(F)(F)C(F)F)cc1 | 0.25% (inactive)
CN(C)CCn1c2c(c(SCC(=O)NCc3ccccc3)nc1=O)CCC2 | -1.35% (inactive)
COc1ccccc1NC(=S)N1CCN(c2ccc(F)cc2)CC1 | -1.81% (inactive)
N#Cc1c(-c2ccc(F)cc2)cc(C2CC2)nc1SCC(=O)c1cccs1 | -0.26% (inactive)
COC(=O)N/N=C/c1ccc(-c2ccc(Cl)c(Cl)c2)o1 | 0.17% (inactive)
COc1cc(C(=O)NC(=S)NCc2ccco2)cc(OC)c1OC | 14.7% (active)
CC(=O)NC(=S)Nc1ccc(NC(=S)NC(=O)c2ccc([N+](=O)[O-])cc2)cc1 | -0.16% (inactive)
CC(=O)Nc1ccc(NC(=O)COc2ccc(S(=O)(=O)NC(C)c3ccccc3)cc2)cc1 (centres undefined) | 2.38% (inactive)
CCOCCCn1c(NN)nc2ccccc2c1=O | 2.87% (inactive)
CSC(=S)N/N=C/c1c[nH]c2ccccc12 | 12.8% (active)

Compound | inhibition
O=C1c2ccccc2C(=O)C1c1ccccc1F | 1.08% (inactive)
COC(=O)c1cc(N2CCNCC2)nc2ccccc12 | 0.59% (inactive)
C/[N+]([O-])=C\c1ccc([N+](=O)[O-])o1 | 15.4% (active)
COc1ccc2oc(=N)c(C(=O)Nc3ccc(Br)cc3)cc2c1 | -1.46% (inactive)
COc1ccc(CC(=O)Nc2c(C(N)=O)oc3ccccc23)cc1 | -1.77% (inactive)
Brc1ccc(/C=N/N2CCN(C3c4ccccc4-c4ccccc43)CC2)s1 | 0.91% (inactive)
CCCCCCn1cc(C(=O)O)c(=O)c2cc(F)c(N3CCCCC3)cc21 | 1.34% (inactive)
O=C(CN1C(=O)COc2ccc(Cl)cc21)N1CCOCC1 | 1.26% (inactive)
Cc1ccc(C)c(OCCC(=O)OCC(=O)NC(=O)NCc2ccccc2)c1 | 0.73% (inactive)
CCOc1cccc(/C=N/NC(=S)NCCN2CCOCC2)c1O | 0.34% (inactive)
COc1ccc(C(=O)c2oc3ccc(Br)cc3c2NC(C)=O)cc1 | 98.8% (active)
COc1ccc(C)cc1NC(=O)c1[nH]c(C)c(C(C)=O)c1C | -0.41% (inactive)
O=C(O)CSc1nccc2ccccc12 | -0.18% (inactive)
O=C(COC(=O)c1c(Cl)cccc1Cl)Nc1cccc(S(=O)(=O)NC2=NCCCCC2)c1 | -2.98% (inactive)
Cc1cc(C(=O)N/N=C/c2ccccn2)c2ccccc2n1 | -0.17% (inactive)
O=S(=O)(Nc1ccc(-n2cnnn2)cc1)c1ccc(Cl)cc1 | 1.06% (inactive)
Cn1ccc(=Nc2ccc(NC(=O)c3ccc(N=c4ccn(C)c5ccc([N+](=O)[O-])cc45)cc3)cc2)cc1 | 103% (active)
CC(=O)c1c(Nc2ccccc2)sc(C(=O)c2ccccc2)c1C | 1.73% (inactive)
CN1C(=O)c2ccc(C(=O)Nc3ccc(Br)cn3)cc2C1=O | -2.73% (inactive)
O=C(CC1SC(N2CCCC2)=NC1=O)Nc1ccc(C(=O)NCCc2ccc(F)cc2)cc1 (centres undefined) | -1.3% (inactive)
O=C(O)CCCC(=O)Nc1ccc(Oc2cccc(C(F)(F)F)c2)nc1 | 1.79% (inactive)
CCCS(=O)(=O)Nc1ccc(-c2cn3c(n2)SCC3)cc1 | 2.36% (inactive)

Compound | inhibition
O=c1c(-c2ccc(Cl)cc2)[n+]([O-])c2ccccc2n1OCc1nc2ccccc2[nH]1 | 0.49% (inactive)
O=C(NCc1ccccn1)Nc1ccc(Cl)cc1 | -3.41% (inactive)
CC1CC(C)CN(CCOc2cccc3ccccc23)C1 (centres undefined) | 0.17% (inactive)
O=C(CN1CCN(c2ccccn2)CC1)NC1CCCCC1 | 1.09% (inactive)
COc1ccc([C@H]2CC(=O)C=C(/C=C/c3ccccc3)C2)cc1 | -0.71% (inactive)
CC(=O)Nc1ccc(S(=O)(=O)N(CCc2ccccc2)CC(=O)N/N=C/c2ccc(C(=O)O)cc2)cc1 | 2.71% (inactive)
Nc1nonc1-n1nnc(C(=O)N/N=C/c2cc(Br)ccc2O)c1CSC1=NCCS1 | 12.6% (active)
CC[C@H](C)[C@@H](C(=O)N1CCNCC1)n1cc([C@@H](N)Cc2ccc(O)cc2)nn1 | -1.2% (inactive)
CCCCNC(=O)c1cn(CC)c2cc(N3CCN(C(=O)c4ccco4)CC3)c(F)cc2c1=O | 5.88% (inactive)
COc1ccc(NC(=O)CCn2ccnc2)c(OC)c1 | -1.17% (inactive)
COc1cccc(/C=N/Nc2ncc(C(F)(F)F)cc2Cl)c1O | 15.6% (active)
Cc1cn(C2C=CC(CO)O2)c(=O)[nH]c1=O (centres undefined) | 8.77% (inactive)
O=C(O)c1cccc(NC(=S)N/N=C/c2c[nH]c3ccccc23)c1 | 0.08% (inactive)
O=C(Nc1ccc(Br)cn1)c1ccc([N+](=O)[O-])cc1Cl | 2.77% (inactive)
O=C(NCc1cccs1)c1ccc2c(c1)ncn2C1CCCC1 | -2.5% (inactive)
Cc1cccc(NC(=O)c2ccc([N+](=O)[O-])o2)c1 | 27.2% (active)
COCCNS(=O)(=O)c1cc(Br)ccc1OC | -1.08% (inactive)
CN1CCN(C(c2cc3cc4c(cc3[nH]c2=O)OCCO4)c2nnnn2C2CCCC2)CC1 (centres undefined) | 0.75% (inactive)
O=C(Nc1ccccc1F)C1C2C=CC3(O2)C1C(=O)N(c1cccnc1)C3C(=O)NC1CCCCC1 (centres undefined) | -0.09% (inactive)
Cc1ccc(CSCC2Nc3ccc(C(=O)N4CCN(c5ccc(F)cc5)CC4)cc3NC2=O)cc1 (centres undefined) | -0.76% (inactive)
